# Only a selection was taken, and hits are over-represented in it overall.
# FAK inh: FAK kinase inhibitors, primary screen, biochemical. Focal adhesion kinase 1 (Homo sapiens), Q05397. biochemical FAK kinase activity assay. inhibition, %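 (tested at 7 µM)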. 0.84% of 97,000 active. AID 727, 2007; in the data active means inhibition above about 19%;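 further: 0% = DMSO and 100% = reference compound high control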
# PTK2B oligo ant: antagonists of Pyk2 self-association, primary screen, Q293 cells, FERM NanoBiT luminescence, HTS; AID 1347419, 2020; Protein-tyrosine kinase 2-beta (Homo sapiens), Q14289; z-score (the deposit names both 25 µM and 10 µM); stronger effect = lower value; 0.83% of 99,000 active;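 active means Z-score of -3 or lower, scaled per plate to the spread of control and sample wells; inactive means z-score above -3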;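 further: negative z-score means lost luminescence so less FERM oligomerization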
# D1 allo mod: D1 CRE-luciferase signal change, two-sided – cell-based, HEK293 D1, dopamine EC30, D1 allosteric modulator project, primary screen. dopamine EC30 potentiation; actives deviate in either direction. AID 641, 2007. 5.9% of 58,000 active. B-score at 10 µM. D(1A) dopamine receptor (Homo sapiens), P21728;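 active means luminescence count or its row- and column-corrected plate score outside the 99.7% band of the plate's sample wells, on either side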
# CD11b adhes inh: inhibitors of CD11b/CD18 adhesion to fibrinogen, primary screen, K562 cells, luminescence; inhibition, % at 10 µM; Integrin beta-2 (Homo sapiens) + Integrin alpha-M (Homo sapiens), P05107+P11215; ATPlite luminescence; Mn2+ added to activate the integrin; 0.54% of 93,000 active;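 active means primary inhibition of 50% or more at 10 µM, then 40% or more on retest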
# Target sequence (P05107 whole entry, looked up, other chains not shown): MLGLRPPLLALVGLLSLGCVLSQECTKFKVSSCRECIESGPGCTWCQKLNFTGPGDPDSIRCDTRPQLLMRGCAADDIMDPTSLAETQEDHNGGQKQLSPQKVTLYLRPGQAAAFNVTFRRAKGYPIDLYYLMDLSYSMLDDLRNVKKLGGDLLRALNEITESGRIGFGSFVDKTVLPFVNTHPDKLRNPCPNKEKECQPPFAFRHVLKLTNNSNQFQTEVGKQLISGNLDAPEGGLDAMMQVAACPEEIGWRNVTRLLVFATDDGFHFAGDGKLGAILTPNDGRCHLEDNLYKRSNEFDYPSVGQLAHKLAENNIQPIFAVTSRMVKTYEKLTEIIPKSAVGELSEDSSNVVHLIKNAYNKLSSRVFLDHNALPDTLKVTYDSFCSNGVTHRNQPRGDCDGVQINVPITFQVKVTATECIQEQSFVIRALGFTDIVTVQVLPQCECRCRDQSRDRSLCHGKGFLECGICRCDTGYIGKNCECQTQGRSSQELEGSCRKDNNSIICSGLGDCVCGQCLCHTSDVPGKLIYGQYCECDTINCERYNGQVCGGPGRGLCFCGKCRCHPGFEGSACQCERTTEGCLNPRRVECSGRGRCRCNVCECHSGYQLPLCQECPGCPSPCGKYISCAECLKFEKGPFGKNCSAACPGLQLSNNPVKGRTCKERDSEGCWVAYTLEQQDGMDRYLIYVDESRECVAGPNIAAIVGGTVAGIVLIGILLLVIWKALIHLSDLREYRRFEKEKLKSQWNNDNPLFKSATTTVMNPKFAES
# CD11b adhes enh: enhancers of CD11b/CD18 adhesion to fibrinogen, primary screen, K562 cells, luminescence; Integrin beta-2 (Homo sapiens) + Integrin alpha-M (Homo sapiens), P05107+P11215; activation, % at 10 µM; ATPlite luminescence; 0.07% of 93,000 active; AID 1499, 2009;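 active means 10 µM primary screen giving 50% or more activity, confirmed by 40% or more on retest at that dose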
# DAT uptake mod: changed hDAT dopamine uptake under cocaine IC80, either direction, primary screen, cocaine antagonist project, cell-based, LLC-PK1 hDAT, [14C]-dopamine uptake, MLSMR; AID 449768, 2010; 1.3% of 110,000 active; LLC-PK1 hDAT cells, [14C]-dopamine uptake with cocaine IC80; actives deviate in either direction; B-score at 10 µM;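 active means Z score or B-score, a plate-position-corrected score, falls beyond the plate's 99.7% confidence bounds, in either direction; inactive means both scores lie inside the 99.7% bounds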;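 further: scored against the spread of the other compound wells on the same plate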
# D1 PAM confirm: D1 receptor positive allosteric modulators, retest, confirmation, cell-based, HEK293 D1, CRE-luciferase, duplicate; dopamine EC30 potentiation; stronger effect = higher value; shares compounds with D1 allo mod; luminescence at 10 µM; 88% of 2,200 active;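 active means luminescence in either of two replicates above the same-plate mean plus 3 SD of the low-dose dopamine control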
# D1 no dopamine: D1 receptor agonism without dopamine, confirmation, mechanism study for D1 allosteric modulator project, cell-based, HEK293 D1, CRE-luciferase, secondary assay 1; luminescence at 10 µM; 0.8% of 1,900 active; luminescence, no dopamine; stronger effect = higher value; shares compounds with D1 allo mod; AID 646, 2007; in the data active means luminescence above about 3900
# Isoprot counter: alters isoproterenol CRE-luciferase response in HEK293 cells; shares compounds with D1 allo mod; calls only at 10 µM; AID 647; HEK293 D1 CRE-luciferase, isoproterenol EC30 counter-screen; 63% of 2,200 active;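 active means luminescence in either replicate above plate mean of wells with a partly effective reference agonist dose plus 3 SD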;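 further: isoproterenol raises cAMP through native beta-adrenoceptor Gs so signal bypasses D1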
# Starred values were filed as active, the others as inactive; i = inactive; x = no result given; + = active, no number.
SMILES,FAK inh,PTK2B oligo ant,D1 allo mod,CD11b adhes inh,CD11b adhes enh,DAT uptake mod,D1 PAM confirm,D1 no dopamine,Isoprot counter
c1ccc(OCCOc2ccccc2-c2nnco2)cc1,3,0.49,4.4*,-10,-5,0.49,6588,1756,i
COC(=O)CSc1ncnc2c1cnn2Cc1ccccc1,0,1.2,-0.34,-5,-1,-1.2,x,x,x
CCN(CC)Cc1nc2c(c(=O)[nH]1)C1(CCCC1)Cc1ccccc1-2,7,-0.8,x,x,x,0.39,x,x,x
COC(=O)c1ccc(NC(=O)Cn2nc(-c3ccncc3)nc2SCC(=O)Nc2nccs2)cc1,3,-1.4,x,x,x,0.81,x,x,x
CCOC(=O)Cc1nnc(NC(=O)CSc2nnc3c4ccccc4n(C(C)C)c3n2)s1,x,0.73,7.5*,18,0,0.33,11008*,1700,+
CCOc1ccc(NC(=O)CSc2nnc(Cn3cnc4ccccc43)n2C)cc1,0,-0.9,x,x,x,-0.67,x,x,x
O=C(Nc1nccs1)[C@@H]1CC=C[C@@H]2CCN(Cc3ccccc3)C(=O)[C@@H]21,x,x,x,x,x,-0.69,x,x,x
Clc1ccccc1CN1CCC(Cc2ccccc2)CC1,x,x,x,17,0,x,x,x,x
O=C(COc1ccc(/C=N/NC(=O)c2ccccc2)cc1)Nc1ccc([N+](=O)[O-])cc1,0,0.21,x,x,x,-0.0096,x,x,x
O=C(Nc1ccccc1)C1=C[C@@H](c2ccc(C(F)(F)F)cc2)C[C@@H](OCc2ccc(CO)cc2)O1,x,x,x,x,x,-0.056,x,x,x
O=C(O)COc1c(-c2ccccc2)oc2ccccc2c1=O,-4,2.6,x,-12,-4,0.69,x,x,x
COCCOC(=O)c1[nH]c2c(c1C)C(=O)CC(c1cc(OC)ccc1OC)C2 (configuration not stated),x,x,0.13,10,2,-0.045,x,x,x
C=CCn1c(SCc2ccc(Cl)cc2)nc2c1c(=O)[nH]c(=O)n2C,6,-1.1,2.9*,-2,1,0.23,8180*,1824,+
CCC(Sc1nc2n[nH]c(C)c2c(=N)n1-c1cccc(Cl)c1)C(=O)NCCOC (configuration not stated),-4,-0.21,5.1*,x,x,2*,11752*,1764,+
COc1cc2c(cc1OC)-c1cc(NCc3ccccn3)nc(=O)n1CC2,-1,1.3,5.2*,-4,-1,0.18,10588*,1816,+
COC(=O)CNC(=O)c1c(-c2ccccc2Cl)noc1C,0,0.47,0.76,-9,0,0.17,x,x,x
Fc1ccc(-c2cc(C(F)(F)F)nc(-n3cncn3)n2)cc1,3,-0.23,3.4*,-38,2,-0.58,8460*,1488,i
CCOc1ccc(-c2nnn(CC(=O)NCc3ccc(F)cc3)n2)cc1OCC,6,0.76,1.4,7,-2,-0.71,x,x,x
C=CCSc1nnc2n(-c3ccccc3OC)c(=O)c3c4c(sc3n12)CCC4,x,x,5.7*,23,3,1.6,11688*,1704,i
CC(C#N)Sc1ncnc2sc3c(c12)CCC3 (configuration not stated),13,0.29,6.3*,-23,-4,0.14,21012*,1792,+
COC(=O)c1ccc(Oc2cc(C)nc(SC)n2)cc1,-2,0.83,5.3*,8,-6,0.46,15492*,1728,+
CC(=O)N1CCCc2cc(S(=O)(=O)N3CCC(C)CC3)ccc21,x,-0.35,x,x,x,x,x,x,x
CCC(=O)n1nc(NCc2ccc(OC)c(OC)c2)nc1NCc1ccc(OC)c(OC)c1,1,0.13,6*,32,0,x,15072*,x,+
COc1cccc(C(=O)Cn2c(=O)n(CC3CCCO3)c(=O)c3ccccc32)c1 (configuration not stated),1,-1.9,-0.12,1,-4,-0.42,x,x,x
COc1ccc(/C=N/O)cc1COc1ccc(NC(C)=O)cc1,3,0.31,4.7*,x,x,0.52,6740*,1564,+
SMILES,FAK inh,PTK2B oligo ant,D1 allo mod,CD11b adhes inh,CD11b adhes enh,DAT uptake mod,D1 PAM confirm,D1 no dopamine,Isoprot counter
C[C@H](NC(=O)c1nc[nH]c1C(=O)N[C@@H](CCCCNC(=O)OC(C)(C)C)C(=O)OC(C)(C)C)c1ccccc1,x,x,x,x,x,0.72,x,x,x
COc1cccc(C2=CC(c3ccc(OC)c(OC)c3OC)n3nnnc3N2)c1 (configuration not stated),x,1.5,19*,18,0,0.024,12516*,x,+
CSc1nnc2n(-c3ccccc3)c(=O)c3c4c(sc3n12)CCC4,2,-0.53,17*,-21,-4,0.073,18696*,1684,+
COC(=O)NCC(C)OC(=O)Nc1cccc(Cl)c1 (configuration not stated),7,0.38,-0.089,24,-4,-1.3,x,x,x
CN1C(=O)/C(=C/c2ccccc2OCc2cccc(F)c2)NC1=S,14,0.44,x,2,1,-0.68,x,x,x
COC(=O)CCCCCN1C(=O)NC(C2CC2)C(C(=O)OCc2ccccc2)=C1C (configuration not stated),x,x,x,x,x,0.25,x,x,x
Cc1ccc(NC(=O)/C(=C\c2ccccc2)NC(=O)/C=C/c2ccccc2)cc1,-2,-1.4,x,14,-8,0.89,x,x,x
Cc1cc(C(=O)CN2C(=O)NC(c3ccccc3)(c3ccccc3)C2=O)c(C)n1Cc1ccccc1,1,0.1,x,x,x,0.84,x,x,x
Oc1ccc(-c2nc3ncccn3c2Nc2ccc3c(c2)OCO3)cc1,0,-0.14,-0.59,0,-1,-0.29,x,x,x
CCCn1nnnc1NC(=O)CSc1ccc(Cl)cc1,0,1.6,-0.3,-7,-4,-1.5,x,x,x
CCc1nc(NCCCn2ccnc2)c2oc3ccccc3c2n1,7,-0.89,5.5*,-1,-5,0.8,13664*,x,+
O=C1CC(c2ccc(F)cc2)Sc2ccccc2N1 (configuration not stated),1,-0.39,28*,x,x,1.9,22156*,1556,+
COc1ccc(CNC(=O)c2cc3c(=O)n4ccccc4nc3n(Cc3ccco3)c2=N)cc1,17,x,1.7,x,x,x,x,x,x
CCn1c(=O)cc(C(=O)OC)sc1=Nc1ccc(F)c(F)c1,0,x,11*,-9,1,0.59,23240*,1624,+
COc1ccc(-c2csc(Cc3nnc4n3CCCCC4)n2)cc1OC,1,1.1,20*,-6,-1,-0.37,24836*,1564,+

# Screening results deposited in PubChem BioAssay by several laboratories.
